Inconclusive results are not listed. Active and inactive are the calls of the source. Calls follow the shape of the dose curve; as a rule, active = well fitted cell-killing curve with a large enough effect; inconclusive = small, poorly fitted or top-dose-only effect, or effect the other way; inactive = no such curve, though single readings can be large or run the other way.
Potency is read from the fitted curve at half-maximal effect.

The assay can be described thus: Quantitative High-Throughput drug screen in 47 multiple myeloma cell lines against the NCATS MIPE library collection: UTMC2_PLB cell viability assay (AID 1919868). Also: nearly all actives have a fitted effect of over 55% in size. To be noted: CellTiter-Glo ATP luminescence, 48 h; viability (% of DMSO control): at 45.8 µM (top of the series). From the text: PI: Beverly A. Mock Ph.D.
Laboratory of Cancer Biology and Genetics,
Center for Cancer Research, National Cancer Institute,
National Institute of Health, Bethesda, Maryland
Drug resistance and disease progression are common in multiple myeloma (MM) patients, underscoring the need for new therapeutic combinations. […] We hypothesized that effective combinations would reduce MYC expression and enhance p16 activity. […] These preclinical data identify potentially useful drug combinations for evaluation in drug-resistant MM and reveal potential mechanisms of combined drug sensitivity.
Described herein is the primary MIPE qHTS used to cherrypick compounds. Validated compounds were then further tested for potential synergistic activiy.
[1] Peat TJ, Gaikwad SM, Dubois W, Gyabaah-Kessie N, Zhang S, Gorjifard S, Phyo Z, Andres M, Hughitt VK, Simpson RM, Miller MA, Girvin AT, Taylor A, Williams D, D'Antonio N, Zhang Y, Rajagopalan A, Flietner E, Wilson K, Zhang X, Shinn P, Klumpp-Thomas C, McKnight C, Itkin Z, Chen L, Kazandijian D, Zhang J, Michalowski AM, Simmons JK, Keats J, Thomas CJ, Mock BA. Drug combinations identified by high-throughput screening promote cell cycle transition and upregulate Smad pathways in myeloma. Cancer Lett. 2023 Aug 1;568:216284. doi: 10.1016/j.canlet.2023.216284. Epub 2023 Jun 24. PMID: 37356470; PMCID: PMC10408729.
SEQUENCE No. (e.g., 1, 2, 3, etc.); […] (e.g., Cells, Incubation, Reagent, etc.); VALUE and DESCRIPTION.
1; Cells; 5 uL; white, solid bottom 1536-well Greiner assay plate.
2; Compounds; 23 nL; Kalypsis pin tool (Wako USA) equipped with a 1536-well pin head to transfer to the assay plates.
3; Incubation; 48 hours; 37C incubation.
4; Reagent;5uL; CellTiter Glo (Promega).
5; Detector; 425V; Luminescence; Viewlux PerkinElmer.
NOTES (numbers refer to Sequence numbers above)
1. The cell-based screening methods employed in this study were like those previously published. Briefly, the corresponding myeloma cell lines were screened in 1,536-well plates with 500 cells, 5-uL per well for inhibition of cell viability (assessed by measuring ATP levels with CellTiterGlo).
2. NCATS MIPE 4.0 library of approved and investigational drugs were added using the Kalypsis pin tool. Wells treated with DMSO only for 100% viability and media only for 0% viability were used as controls.
3. The assay plates were covered and incubated for 48 hours in a 37C, 5% CO2 incubator with controlled humidity.
4. After 48 hours, CellTilter-GloTM luminescent substrate mix (Promega) reagent was added to the assay plate and plates we incubated for 5 min at room temperature.
5. Signal was measured as median relative luminescence units on a ViewLux (PerkinElmer) multiplate reader.
[1] Heske CM, Davis MI, Baumgart JT, Wilson K, Gormally MV, Chen L, Zhang X, Ceribelli M, Duveau DY, Guha R, Ferrer M, Arnaldez FI, Ji J, Tran HL, Zhang Y, Mendoza A, Helman LJ, Thomas CJ. Matrix Screen Identifies Synergistic Combination of PARP Inhibitors and Nicotinamide Phosphoribosyltransferase (NAMPT) Inhibitors in Ewing Sarcoma. Clin Cancer Res. 2017 Dec 1;23(23):7301-7311. doi: 10.1158/1078-0432.CCR-17-1121. Epub 2017 Sep 12. PMID: 28899971; PMCID: PMC6636827.
(Cellular ATP, detected with luciferase, serves as a proxy for viable cell number.)
As for `CCC[C@H](Nc1nc(-c2ccc(NC(=O)NCC)c(OC)c2)ncc1C)c1cccnc1`, the Potency was 0.001 µM (active).

Turning to `C=CCc1cccc(C=NNC(=O)CN2CCN(Cc3ccccc3)CC2)c1O`, the Potency is 20.9 µM (active). In the case of `C[C@@H]1O[C@@H](O[C@H]2CC[C@@]3(C)[C@H](CC[C@@H]4[C@H]3C[C@@H](O)[C@]3(C)[C@@H](C5=CC(=O)OC5)CC[C@]43O)C2)C[C@H](O)[C@@H]1O[C@H]1C[C@H](O)[C@H](O[C@H]2C[C@H](O)[C@@H](O)[C@@H](C)O2)[C@H](C)O1` (stereo in doubt) it was 0.0959 µM (active). For the molecule `Cc1[nH]c(C=C2C(=O)Nc3ccc(S(=O)(=O)N(C)c4cccc(Cl)c4)cc32)c(C)c1C(=O)N1CCN(C)CC1`, the Potency was 11.8 µM (active).

Turning to `CO[C@H]1C=CO[C@@]2(C)Oc3c(C)c(O)c4c(O)c(c(C=NN5CCN(C)CC5)c(O)c4c3C2=O)NC(=O)C(C)=CC=C[C@H](C)[C@H](O)[C@@H](C)[C@@H](O)[C@@H](C)[C@H](OC(C)=O)[C@H]1C`, the Potency result was “inactive”.

Regarding `COc1cc(Cl)cn2c(-c3cccc(NC4CNC4)n3)cnc12`, the Potency is 20.9 µM (active). In the case of `C[C@@]1(C(=O)Nc2ccc(F)nc2)CCCN1c1nc(Nc2cc(C3CC3)[nH]n2)c2cccn2n1` it was 0.0118 µM (active). As for `NC(=O)c1ccc(N(C(N)=O)c2c(F)cccc2F)nc1-c1ccc(F)cc1F`, the Potency was 9.35 µM (active).

For the molecule `OC(c1cc(C(F)(F)F)nc2c(C(F)(F)F)cccc12)C1CCCCN1` (stereo not given), the Potency was 20.9 µM (active).

On to `Cc1nc(C(=O)NCC(=O)O)c(O)c2ccc(Oc3ccccc3)cc12`, for which the Potency result was “inactive”. For `CCC[C@@H](NC(=O)[C@@H]1[C@H]2CCC[C@@H]2CN1C(=O)[C@@H](NC(=O)[C@@H](NC(=O)c1cnccn1)C1CCCCC1)C(C)(C)C)C(=O)C(=O)NC1CC1`, the Potency entry was “inactive”.

As for `CCC(C)SSc1ncc[nH]1` (stereo not given), the Potency is 8.33 µM (active). In the case of `CC(C)(C)c1nc(-c2cccc(NS(=O)(=O)c3c(F)cccc3F)c2F)c(-c2ccnc(N)n2)s1` it was “inactive”. For `Cc1ccc(NC(=O)c2cccc(N(C)C)c2)cc1NC(=O)c1ccc(O)cc1`, the Potency is 0.332 µM (active). In the case of `Nc1[nH]nc2nnc(-c3c(-c4ccccc4)nn4ccccc34)cc12` it was 4.18 µM (active); in that of `CC[C@H]1OC(=O)[C@H](C)[C@@H](O[C@H]2C[C@@](C)(OC)[C@@H](O)[C@H](C)O2)[C@H](C)[C@@H](O[C@@H]2O[C@H](C)C[C@H](N(C)C)[C@H]2O)[C@](C)(O)C[C@H](C)C(=NOCOCCOC)[C@H](C)[C@@H](O)[C@]1(C)O`, “inactive”. In the case of `O=C1NC(=O)C(c2cnc3ccccn23)=C1c1cn2c3c(cccc13)CN(C(=O)N1CCOCC1)CC2` it was 0.001 µM (active). In the case of `CCc1cccc(CC)c1NC(=O)N1Cc2[nH]nc(NC(=O)c3ccc(N4CCN(C)CC4)cc3)c2C1` it was 0.743 µM (active); in that of `NC(N)=Nc1nc(CSCCC(N)=NS(N)(=O)=O)cs1`, 9.35 µM (active). For the molecule `C[C@@]1(c2cc(-c3cncnc3)c(F)cc2F)CCSC(N)=N1`, the Potency result is “inactive”. In the case of `CNC1CCC(N(Cc2cccc(-c3ccncc3)c2)C(=O)c2sc3ccccc3c2Cl)CC1` (stereo not given) it was 10.5 µM (active).

Regarding `Cc1cccc(Nc2nc(N[C@@H]3CCCC[C@H]3N)ncc2C(N)=O)c1`, the Potency is 9.35 µM (active). Regarding `CC(C)C[C@@H](C(=O)N[C@H](C(=O)OC1CCCC1)c1ccccc1)[C@H](O)C(=O)NO`, the Potency was 16.6 µM (active). In the case of `O=C(Nc1cccc(Cl)c1)Nc1ncc(CCNc2ncnc3ccsc23)s1` it was 0.372 µM (active).

As for `CS(=O)(=O)c1ccc(C2=C(c3ccccc3)C(=O)OC2)cc1`, the Potency entry was “inactive”.

For `COC(=O)Nc1ccc(-c2nc(N3CCOCC3)c3cnn(C4CCN(C(=O)OC)CC4)c3n2)cc1`, the Potency is 0.059 µM (active). In the case of `C[C@H]1COC2=C1C(=O)C(=O)c1c2ccc2c1CCCC2(C)C` it was 9.35 µM (active).

As to `N#CC(c1ccnc(NCCc2cccnc2)n1)c1nc2ccccc2s1` (stereo not given), the Potency is 16.6 µM (active). In the case of `C=C[C@@H]1CN2CCC1C[C@@H]2C(O)c1ccnc2ccc(OC)cc12` (stereo not given in full) it was “inactive”; in that of `COc1nc(C)cnc1NS(=O)(=O)c1cccnc1-c1ccc(-c2nnco2)cc1`, “inactive”. In the case of `Cc1ccc(S(=O)(=O)Nc2nc3ccccc3nc2Nc2ccc3nsnc3c2)cc1` it was 1.02 µM (active). In the case of `O=C(Nc1cccc(C(F)(F)F)c1)Nc1cc(S(=O)(=O)NC2CC2)ccc1-c1ccsc1` it was 18.7 µM (active); in that of `C[C@@H]1C[C@H]2[C@@H]3CCC4=CC(=O)C=C[C@]4(C)[C@@]3(F)[C@@H](O)C[C@]2(C)[C@@]1(O)C(=O)CO`, “inactive”. As to `FC(F)(F)c1ccc(C=Cc2nc(COc3ccc(CCCCn4ccnn4)cc3)co2)cc1`, the Potency is 0.0833 µM (active). In the case of `CC1=C(C(=O)Nc2cc3cn[nH]c3cc2F)C(c2ccc(C(F)(F)F)cc2)CC(=O)N1` (stereo not given) it was 8.33 µM (active); in that of `CC[C@]1(O)C[C@H]2CN(CCC3=c4ccccc4=N[C]3[C@@](C(=O)OC)(c3cc4c(cc3OC)N(C)[C@H]3[C@@](O)(C(N)=O)[C@H](O)[C@]5(CC)C=CCN6CC[C@]43[C@@H]65)C2)C1`, 0.0053 µM (active). In the case of `COc1cc2ncnc(Nc3cc(Br)c(O)c(Br)c3)c2cc1OC` it was 0.526 µM (active). In the case of `Cc1ccc(S(=O)(=O)OCC(=O)Nc2ccc(C(=O)O)c(O)c2)cc1` it was 9.35 µM (active).

For `COC(=O)[C@H](c1ccccc1Cl)N1CCc2sccc2C1`, the Potency entry was “inactive”.

In the case of `CN(C)CCOc1ccc(C(=C(CCCl)c2ccccc2)c2ccccc2)cc1`, the Potency result was “inactive”.

The record behind these values is PubChem BioAssay (NCATS).
